# Data taken from PubChem BioAssay (NCATS).
# Results filed as inconclusive are left out. A call without a number means that no potency is given here. Unmarked numbers belong to inactive results. The source made the active and inactive calls. Calls come from the whole dose curve; as a rule, active = well fitted cell-killing curve with a large enough effect; inconclusive = small, poorly fitted or top-dose-only effect, or effect the other way; inactive = flat fitted curve, though single readings scatter.
# Legend:
# Experiment in all cases: Primary qHTS to identify gynecologic anti-cancer compounds using libraries of approved drugs and bioactive compounds (AID 1345084); note: nearly all actives have a fitted effect of over 55% in size
# Conditions in all cases: Gynecologic cancer cell panel viability, ATPlite luminescence, 48 h; series mostly up to 57.5 µM
# [1] = system: OV90
# In short: (§1)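 Luminescence from the ATPlite ATP-monitoring reagent indicates viable cell number; lower signal means cytotoxicity. Cells received compound 16 h after seeding and were exposed for 48 h across five concentrations.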
# [2] = system: PA-1
# In short: as §1
# [3] = system: SKOV3
# In short: as §1
# [4] = system: Tov-21-G
# In short: as §1
# [5] = system: Tov112D
# In short: as §1
# Potency is the fitted concentration of half-maximal effect.
compound,measurement,setting,value
C[C@@H]1O[C@@H](O[C@H]2[C@H](OC(=O)[C@]34CCC(C)(C)C[C@H]3C3=CCC5[C@@]6(C)C[C@@H](O)[C@@H](O)[C@@](C)(CO)C6[C@H](O)C[C@@]5(C)[C@]3(C)CC4)OC[C@H](O)[C@@H]2O)[C@H](O)[C@H](O)[C@H]1O[C@@H]1OC[C@@H](O)[C@H](O[C@H]2O[C@H](C)[C@@H](O)[C@H](O)[C@@H]2O)[C@H]1O (some centres undefined),"activity change, negative = cytotoxicity",[1],9.69% [at 11.6 µM]
same,"activity change, negative = cytotoxicity",[2],12.4% [at 11.6 µM]
same,"activity change, negative = cytotoxicity",[3],-1.53% [at 11.6 µM]
same,"activity change, negative = cytotoxicity",[4],0.722% [at 11.6 µM]
same,"activity change, negative = cytotoxicity",[5],3.92% [at 11.6 µM]
FC(F)(F)c1nnc2c(Sc3ccccc3)nc3ccc(Cl)cc3n12,Potency,[1],inactive
same,Potency,[2],inactive
same,Potency,[4],inactive
same,Potency,[5],inactive
CC(=O)O[C@H]1C[C@@H](O)C(C)(C)C2C[C@@H](OC(C)=O)[C@@]3(C)C4=CCC(C(CO)CC(O)C5OC5(C)C)[C@]4(C)CCC3[C@]21C (some centres undefined),Potency,[1],inactive
same,Potency,[2],inactive
same,Potency,[3],inactive
same,Potency,[4],inactive
same,Potency,[5],inactive
CC(C)[C@@](O)(c1ccc2cc(OC(F)F)c(OC(F)F)cc2c1)c1cn[nH]n1,Potency,[1],inactive
same,Potency,[2],inactive
same,Potency,[3],inactive
same,Potency,[4],inactive
same,Potency,[5],inactive
Cc1nnc(-c2sc(NC(=O)[C@H](C(C)C)n3c(=O)[nH]c4ccccc4c3=O)nc2C)o1,Potency,[1],inactive
same,Potency,[2],inactive
same,Potency,[3],inactive
same,Potency,[5],inactive
CNC(C)C(=O)NC(C(=O)N1CCCC1C(=O)Nc1cccc2ncccc12)C(C)C (centres undefined),Potency,[1],inactive
same,Potency,[2],inactive
same,Potency,[3],7.94 µM (active)
same,Potency,[5],inactive
CCCN1CCC[C@@H](c2cccc(S(C)(=O)=O)c2)C1,Potency,[1],inactive
same,Potency,[2],inactive
same,Potency,[3],inactive
same,Potency,[4],inactive
same,Potency,[5],inactive
FC(F)(F)Oc1ccc(-c2ccc3nnc(C(F)(F)F)n3c2)cc1,Potency,[1],inactive
same,Potency,[2],inactive
same,Potency,[3],inactive
same,Potency,[4],inactive
same,Potency,[5],inactive
COc1cc(/C=C/C(=O)O[C@H]2[C@@H]3C=CO[C@@H](O[C@@H]4O[C@H](CO)[C@@H](O)[C@H](O)[C@H]4O)[C@@H]3[C@@]3(CO)O[C@@H]23)ccc1O,Potency,[1],inactive
same,Potency,[2],inactive
same,Potency,[3],inactive
same,Potency,[4],inactive
same,Potency,[5],inactive
CC1(C)CC[C@]2(C(=O)O)CC[C@]3(C)C(=CCC4[C@@]5(C)C[C@@H](O)[C@H](O)[C@@](C)(CO)C5[C@H](O)C[C@]43C)[C@@H]2C1 (some centres undefined),Potency,[1],inactive
same,Potency,[2],inactive
same,Potency,[4],inactive
same,Potency,[5],inactive
CC(O)C1CCC2C3CCC4CC(OC5OC(C(=O)O)C(O)C(O)C5O)CCC4(C)C3CCC12C (centres undefined),Potency,[1],inactive
same,Potency,[2],inactive
same,Potency,[3],inactive
same,Potency,[4],inactive
same,Potency,[5],inactive
CC(C)CC(=O)NCCn1cc(C(=O)O)c(=O)cc1C(O)c1ccccc1 (centres undefined),Potency,[1],inactive
same,Potency,[2],inactive
same,Potency,[3],inactive
same,Potency,[4],inactive
same,Potency,[5],inactive
CN(C)CC(c1ccc(O)cc1)C1(O)CCCCC1 (centres undefined),Potency,[1],inactive
same,Potency,[2],inactive
same,Potency,[3],inactive
same,Potency,[5],inactive
C[C@H]1CC[C@@]2(OC1)O[C@H]1CC3C4CC[C@H]5C[C@@H](O[C@@H]6O[C@H](CO)[C@H](O[C@@H]7O[C@H](CO)[C@@H](O)[C@H](O[C@@H]8OC[C@@H](O)[C@H](O)[C@H]8O)[C@H]7O[C@@H]7O[C@H](CO)[C@@H](O)[C@H](O)[C@H]7O)[C@H](O)[C@H]6O)[C@H](O)C[C@]5(C)C4=CC(=O)[C@]3(C)[C@H]1[C@@H]2C (some centres undefined),"activity change, negative = cytotoxicity",[1],-5.92% [at 11.6 µM]
same,"activity change, negative = cytotoxicity",[2],7.95% [at 11.6 µM]
same,"activity change, negative = cytotoxicity",[3],0.679% [at 11.6 µM]
same,"activity change, negative = cytotoxicity",[4],-4.82% [at 11.6 µM]
same,"activity change, negative = cytotoxicity",[5],2.81% [at 11.6 µM]
CC1C2=CC(=O)OC2(O)CC2C1CCC1C(C)(C)CCC(O)C21C (centres undefined),Potency,[1],inactive
same,Potency,[2],inactive
same,Potency,[3],inactive
same,Potency,[4],inactive
same,Potency,[5],inactive
COC(=O)C1=CO[C@@H](O[C@@H]2O[C@H](CO)[C@@H](O)[C@H](O)[C@H]2O)[C@H]2[C@@H]1[C@H](O)C[C@]2(C)O,Potency,[1],inactive
same,Potency,[2],inactive
same,Potency,[4],inactive
same,Potency,[5],inactive
C[C@@H]1O[C@@H](O[C@H]2[C@@H]3C=CO[C@@H](O[C@@H]4O[C@H](CO)[C@@H](O)[C@H](O)[C@H]4O)[C@@H]3[C@@]3(CO)O[C@@H]23)[C@H](O)[C@H](OC(=O)/C=C/c2ccc(O)c(O)c2)[C@H]1O,Potency,[1],inactive
same,Potency,[2],inactive
same,Potency,[4],inactive
CC(CC12CCCN1C(=O)C1CCCN1C2=O)OC(N)=O (centres undefined),Potency,[1],inactive
same,Potency,[2],inactive
same,Potency,[3],inactive
same,Potency,[4],inactive
same,Potency,[5],inactive
Cc1ccc2nc(NC(=O)CSc3nc4c(c(=O)n3-c3ccc(F)cc3)SCC4)sc2c1,Potency,[1],inactive
same,Potency,[2],inactive
same,Potency,[3],inactive
same,Potency,[4],inactive
same,Potency,[5],inactive
CC(C)(O)C1OC1C1=CC(=O)C2(C)OC2C1O (centres undefined),Potency,[1],inactive
same,Potency,[2],inactive
same,Potency,[4],inactive
same,Potency,[5],inactive
COC(=O)C1=CO[C@@H](O[C@@H]2O[C@H](CO[C@@H]3O[C@H](CO)[C@@H](O)[C@H](O)[C@H]3O)[C@@H](O)[C@H](O)[C@H]2O)[C@@H]2C(CO)=CC[C@H]12,Potency,[1],inactive
same,Potency,[2],inactive
same,Potency,[3],inactive
same,Potency,[4],inactive
same,Potency,[5],inactive
O=C(/C=C/c1ccc(O)cc1)OC[C@H]1O[C@@H](O/C(=C\c2ccccc2)C(=O)O)[C@H](O)[C@@H](O)[C@@H]1O,Potency,[1],inactive
same,Potency,[2],inactive
same,Potency,[3],inactive
same,Potency,[4],inactive
same,Potency,[5],inactive
CC1(C(=O)O)CCCC2(C)C3CC4C5CC3(CCC12)CC45C (centres undefined),Potency,[1],inactive
same,Potency,[2],inactive
same,Potency,[3],inactive
same,Potency,[4],inactive
same,Potency,[5],inactive
COc1ccc(/C=C/C(=O)O[C@@H]2[C@@H](OC(C)=O)[C@@H](OC(C)=O)[C@H](O[C@H]3[C@@H]4C=CO[C@@H](O[C@@H]5O[C@H](CO)[C@@H](O)[C@H](O)[C@H]5O)[C@@H]4[C@@]4(CO)O[C@@H]34)O[C@H]2C)cc1,Potency,[1],inactive
same,Potency,[2],inactive
same,Potency,[3],inactive
same,Potency,[4],inactive
same,Potency,[5],inactive
COC(=O)CCC1(C)C(C(C)(C)O)C(O)CC2(C)Oc3c(C)c4c(c(OC)c3CC21)C(=O)OC4 (centres undefined),Potency,[1],inactive
same,Potency,[2],inactive
same,Potency,[3],inactive
same,Potency,[5],inactive
C[C@@H]1O[C@@H](O[C@H]2[C@H](OC(=O)[C@]34CCC(C)(C)C[C@H]3C3=CCC5[C@@]6(C)CC[C@H](O[C@@H]7O[C@H](CO[C@@H]8OC[C@H](O)[C@H](O)[C@H]8O)[C@@H](O)[C@H](O)[C@H]7O)C(C)(C)C6CC[C@@]5(C)[C@]3(C)C[C@H]4O)OC[C@@H](O)[C@@H]2O)[C@H](O)[C@H](O[C@@H]2OC[C@](O)(CO)[C@H]2O)[C@H]1O[C@@H]1OC[C@H](O)[C@H](O[C@@H]2OC[C@@H](O)[C@H](O)[C@H]2O)[C@H]1O (some centres undefined),"activity change, negative = cytotoxicity",[1],-11.9% [at 6.55 µM]
same,"activity change, negative = cytotoxicity",[2],-3.2% [at 6.55 µM]
same,"activity change, negative = cytotoxicity",[3],6.12% [at 6.55 µM]
same,"activity change, negative = cytotoxicity",[4],4.71% [at 6.55 µM]
same,"activity change, negative = cytotoxicity",[5],0.0459% [at 6.55 µM]
COC(=O)C[C@H]1C(C)(C)[C@H](OC(=O)C(C)C)C2CC3=C4CC(=O)O[C@@H](c5ccoc5)[C@]4(C)CCC3[C@@]1(C)C2=O (some centres undefined),Potency,[1],inactive
same,Potency,[2],inactive
same,Potency,[3],inactive
same,Potency,[4],inactive
same,Potency,[5],inactive
CC1(C)CC[C@]2(C(=O)O[C@@H]3O[C@H](CO)[C@@H](O)[C@H](O)[C@H]3O)CC[C@]3(C)C(=CCC4[C@@]5(C)CC[C@H](O[C@@H]6O[C@H](C(=O)O)[C@@H](O[C@@H]7O[C@H](CO)[C@@H](O)[C@H](O)[C@H]7O)[C@H](O)[C@H]6O)C(C)(C)C5CC[C@]43C)C2C1 (some centres undefined),"activity change, negative = cytotoxicity",[1],3.65% [at 11.6 µM]
same,"activity change, negative = cytotoxicity",[2],12% [at 11.6 µM]
same,"activity change, negative = cytotoxicity",[3],7.57% [at 11.6 µM]
same,"activity change, negative = cytotoxicity",[4],4.63% [at 11.6 µM]
same,"activity change, negative = cytotoxicity",[5],2.05% [at 11.6 µM]
O=C(NCCN1CCCC1)c1cc(-c2ccc(CN3CCOCC3)cc2)nc2ccc(F)cc12,Potency,[1],inactive
same,Potency,[2],inactive
same,Potency,[3],inactive
same,Potency,[4],inactive
same,Potency,[5],inactive
COc1ccc(S(=O)(=O)Nc2nc(-c3cccc([N+](=O)[O-])c3)cs2)cc1OC,Potency,[1],inactive
same,Potency,[2],inactive
same,Potency,[3],inactive
same,Potency,[4],inactive
same,Potency,[5],inactive
CC(=O)O[C@@H]1[C@H](O[C@@H]2OC[C@](O)(CO)[C@H]2O)[C@@H](O[C@@H]2O[C@@H](C)[C@H](O)[C@@H](O[C@@H]3O[C@H](CO)[C@@H](O)[C@H](O)[C@H]3O)[C@H]2O)[C@H](OC(=O)[C@]23CCC(C)(C)C[C@H]2C2=CCC4[C@@]5(C)C[C@H](O)[C@H](O[C@@H]6O[C@H](C(=O)O)[C@@H](O)[C@H](O)[C@H]6O)[C@@](C)(C(=O)O)C5CC[C@@]4(C)[C@]2(C)CC3)O[C@@H]1C (some centres undefined),"activity change, negative = cytotoxicity",[1],0.0108% [at 6.55 µM]
same,"activity change, negative = cytotoxicity",[2],3.28% [at 6.55 µM]
same,"activity change, negative = cytotoxicity",[3],27% [at 6.55 µM]
same,"activity change, negative = cytotoxicity",[4],0.936% [at 6.55 µM]
same,"activity change, negative = cytotoxicity",[5],-2.6% [at 6.55 µM]
Cc1onc(-c2c(Cl)cccc2Cl)c1CC(=O)NCc1ccc(OCC(F)(F)F)nc1,Potency,[1],inactive
same,Potency,[2],inactive
same,Potency,[3],inactive
same,Potency,[4],inactive
same,Potency,[5],inactive
COC(=O)C(CC1CCCC1)c1ccc(S(C)(=O)=O)cc1 (centres undefined),Potency,[1],inactive
same,Potency,[2],inactive
same,Potency,[3],inactive
same,Potency,[4],inactive
same,Potency,[5],inactive
COc1cc(C)c(C(=O)NC2C(C)OC(OC3CCC(C)C4C3C=C(C)C3/C(C)=C\CC/C(C)=C/C5(C)C=C(C(=O)O)C(C)CC56OC(=O)/C(=C(\O)C34C)C6=O)C(O)C2(C)O)c(O)c1 (centres undefined),"activity change, negative = cytotoxicity",[1],6.29% [at 11.6 µM]
same,"activity change, negative = cytotoxicity",[2],-2.04% [at 11.6 µM]
same,"activity change, negative = cytotoxicity",[3],-10.1% [at 11.6 µM]
same,"activity change, negative = cytotoxicity",[4],4.24% [at 11.6 µM]
same,"activity change, negative = cytotoxicity",[5],8.49% [at 11.6 µM]
C=C1CC/C=C(/C(=O)O)CCC2C1CC2(C)C (centres undefined),Potency,[1],inactive
same,Potency,[2],inactive
same,Potency,[3],inactive
same,Potency,[4],inactive
same,Potency,[5],inactive
O=C(C[C@@H]1C(C(=O)O)=CO[C@@H](O[C@@H]2O[C@H](CO)[C@@H](O)[C@H](O)[C@H]2O)/C1=C\CO)OCCc1ccc(O)c(O)c1,Potency,[1],inactive
same,Potency,[2],inactive
same,Potency,[4],inactive
same,Potency,[5],inactive
